PubChem BioAssay AID1508600 (Functional Genomics Laboratory (NCATS/FGL), 2020)
The whole screen tested about 53,000 sequences, of which about 3,700 (7%) were called active. Shown is part of a subset that was picked to be rich in actives. Values without a mark were called inactive.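 How the source made its calls: active means gene knockdowns whose robust z-score for IL-1 alpha signal is at least 2 or at most -2, so actives lie on both sides; inactive means the rest.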

Experiment: Components of the Cytosolic LPS Sensing Pathway: Gene Identification via Genome-wide siRNA Screen;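 further: robust z of the log signal after scaling to non-targeting control siRNA wells of the plate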
Settings: RAW264.7 macrophages, IL-1a HTRF, actives lie on both sides, screened at 100 nM (by protocol), cells primed 5 h with Pam3CSK4 first
How it was run: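 RAW264.7; siRNA 100 nM final, RNAiMAX, 48h 37 degrees C; Pam3CSK4 5 h; LipidA + TransIT-TKO 24 h; IL-1a HTRF; CellTiter-Glo viability; robust z vs negative-control median.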
CCAGCCUUCAAUUGUGGUCTT against Scn1b gave a z-score of 0.672.
With GCCUAGAAAGUCUGAAUAATT against Ifng the z-score was 0.203.
Sequence GGAUUCAAGUUCUCACCGATT against Serpina6 has a z-score of -0.462.
Sequence GCUGUGGAACUUAUGUUUUTT against Faxc has a z-score of -0.518.
Sequence CCACCCAAAAGUAAAAAGUTT against Rpp38 has a z-score of -1.29.
Sequence GGUUGCAUUGUAGGGUUGGTT against Olfr129 has a z-score of 0.221.
CCCACUUAUAUAUGUAGUUTT against Wdyhv1 gave a z-score of 0.282.
CCCUCUUAGGAGCUAGUGATT against Atp2b4 showed a z-score of -1.85.
With GAGGGCCAUCUCUGACAUGTT against Avp the z-score was 0.369.
With GCCGAACUUCGGAAUUCUGTT against Nf1 the z-score was 2.08 (active).
GGCCAAUAAAGAAACAAACTT against Cst9 gave a z-score of 1.08.
For GGUAUUGGAUCAUUUACAATT against Nae1, the z-score was -0.0968.
For GGCAGAAGCAGAUAUUAGATT against Rbmxl1, the z-score was 2.23 (active).
Work on GGUGCACUUUGAAUCAGGGTT against Uchl4 yielded a z-score of 0.91.
Sequence GCCAUUAAGAUCGCUUACUTT against Selenop has a z-score of -0.432.
For GGAUAGCAGCUGAGUUUUATT against Asb5, the z-score was 2.57 (active).
Work on GCCAAAAAAGCUGUCAGUUTT against Nkx2-3 yielded a z-score of -1.11.
Work on GGAGGUGAAGCUUCGAAUGTT against Slc25a10 yielded a z-score of 0.052.
Sequence GAAAUUCUUCCAGUGGAAGTT against Lrp2bp has a z-score of 0.958.
For GCAAAUUUACCUCGGUUUUTT against Olfr46, the z-score was 0.388.
For CGAAAUCUUUUCUAACCACTT against Drd4, the z-score was 6.59 (active).
Sequence GCUUAAGCAGUGAUAAUAATT against B230317F23Rik has a z-score of -1.65.
For CCCUGGGUGUACAAGUCCUTT against Slc25a41, the z-score was -0.084.
CCAUAUUUUACCCAAAAGCTT against Prune1 gave a z-score of -1.04.
For GCAAAAGCGGGUCAAAAAATT against Lrrc72, the z-score was 2.27 (active).
For GCAGACAAAGAUCCUAUGCTT against Atp2b3, the z-score was -2.27 (active).
For GGAGCAGAUAAUGUACAUATT against Cep112, the z-score was 2.32 (active).
With GGAGCUACUGUACCUUGCUTT against Ncapg2 the z-score was -1.29.
In the case of GGAACACUCUGAAUUCAUUTT against Cxcl15, the z-score is reported as 0.0905.
GCAGGAGGAUUAGUAAAUUTT against Ier2 showed a z-score of 0.966.
